From the supplement of paper PMC9694430

Columns and labels:
Experiment in all cases: thermal shift delta Tm vs DMSO control; higher = stronger stabilization (binding)
Settings in all cases: 12.5 µM; protein concentration 2 µM
[1] = system: LOC_OS01G57100-cb003
In short: (§1)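 Rice kinase domain constructs were expressed in E. coli, purified, and tested by differential scanning fluorimetry with compound added in DMSO. Each well of a 96-well plate held 19.5 μl of 2 μM kinase in 100 mM potassium phosphate pH 7.5, 150 mM NaCl, 10% glycerol and 5 × SYPRO Orange, and fluorescence was read from 25°C to 95°C at 0.05°C/s. The melting temperature shift is the mean of triplicates, taken against protein with DMSO alone after Boltzmann fitting.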

[2] = system: LOC_OS01G60330-cb001
In short: as §1

[3] = system: LOC_OS01G60700-cb002
In short: as §1

[4] = system: LOC_OS01G63280-cb003
In short: as §1

[5] = system: LOC_OS01G67340-cb003
In short: as §1

[6] = system: LOC_OS01G70970-cb002
In short: as §1

[7] = system: LOC_OS02G07810-cb001
In short: as §1

[8] = system: LOC_OS02G08530-cb003
In short: as §1

[9] = system: LOC_OS02G14120-cb001
In short: as §1

[10] = system: LOC_OS02G17970-cb001
In short: as §1

[11] = system: LOC_OS02G45750-cb003
In short: as §1

[12] = system: LOC_OS02G54510-cb004
In short: as §1

[13] = system: LOC_OS03G04050-cb001
In short: as §1

[14] = system: LOC_OS03G12390-cb001
In short: as §1

[15] = system: LOC_OS03G27990-cb004
In short: as §1

[16] = system: LOC_OS03G50450-cb001
In short: as §1

[17] = system: LOC_OS03G50810-cb003
In short: as §1

[18] = system: LOC_OS04G35114-cb001
In short: as §1

[19] = system: T1, LOC_OS04G38480-cb003
T1 sequence (whole entry): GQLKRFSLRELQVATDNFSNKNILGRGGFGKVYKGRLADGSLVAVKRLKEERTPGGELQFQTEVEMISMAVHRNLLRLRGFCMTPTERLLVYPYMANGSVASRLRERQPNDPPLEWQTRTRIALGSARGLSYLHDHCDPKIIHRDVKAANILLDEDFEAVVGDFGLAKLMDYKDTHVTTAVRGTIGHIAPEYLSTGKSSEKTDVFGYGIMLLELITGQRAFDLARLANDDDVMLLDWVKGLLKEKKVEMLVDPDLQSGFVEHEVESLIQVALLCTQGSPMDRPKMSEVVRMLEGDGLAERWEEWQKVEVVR
In short: as §1

[20] = system: T2, LOC_OS04G41100-cb001
T2 sequence (whole entry): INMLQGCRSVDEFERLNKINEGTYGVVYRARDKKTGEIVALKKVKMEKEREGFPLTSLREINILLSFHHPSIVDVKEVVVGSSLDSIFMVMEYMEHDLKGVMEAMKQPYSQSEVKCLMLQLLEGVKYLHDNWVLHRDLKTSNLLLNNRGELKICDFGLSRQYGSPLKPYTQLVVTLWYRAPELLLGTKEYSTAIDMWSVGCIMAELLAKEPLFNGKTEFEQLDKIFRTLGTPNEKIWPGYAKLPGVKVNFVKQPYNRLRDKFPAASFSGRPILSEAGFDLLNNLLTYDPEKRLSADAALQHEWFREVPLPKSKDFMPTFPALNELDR
In short: as §1

Row | SMILES | thermal shift delta Tm [1] | thermal shift delta Tm [2] | thermal shift delta Tm [3] | thermal shift delta Tm [4] | thermal shift delta Tm [5] | thermal shift delta Tm [6] | thermal shift delta Tm [7] | thermal shift delta Tm [8] | thermal shift delta Tm [9] | thermal shift delta Tm [10] | thermal shift delta Tm [11] | thermal shift delta Tm [12] | thermal shift delta Tm [13] | thermal shift delta Tm [14] | thermal shift delta Tm [15] | thermal shift delta Tm [16] | thermal shift delta Tm [17] | thermal shift delta Tm [18] | thermal shift delta Tm [19] | thermal shift delta Tm [20]
1 | CCn1c(-c2nonc2N)nc2c(C#CC(C)(C)O)ncc(OC[C@H]3CCCNC3)c21 | 0.99 °C | 0.93 °C | 1.82 °C | -0.01 °C | -0.43 °C | 0.35 °C | 0.56 °C | 0.64 °C | 0.88 °C | -0.03 °C | 0.16 °C | -0.17 °C | 0.51 °C | -0.08 °C | 0.32 °C | 0.05 °C | 0.05 °C | 0.41 °C | 0.66 °C | 1.1 °C
2 | CC[C@@H]1C(=O)N(C)c2cnc(Nc3ccc(C(=O)NC4CCN(C)CC4)cc3OC)nc2N1C1CCCC1 | 0.75 °C | 2.55 °C | 0.69 °C | -0.22 °C | -0.4 °C | 0.34 °C | 0.2 °C | 1.93 °C | 0.27 °C | 0.02 °C | 1.12 °C | 0.21 °C | 0.16 °C | 2.23 °C | -0.16 °C | -0.26 °C | 0.11 °C | 0.67 °C | -0.31 °C | 0.39 °C
3 | CCOC(=O)c1cnc2ccc(-c3cncc(NS(=O)(=O)c4ccccc4)c3)cn12 | 2.2 °C | 0.95 °C | 1.04 °C | 0.47 °C | 0.76 °C | 0.2 °C | 1.1 °C | 1.79 °C | -0.08 °C | 0.87 °C | 1.34 °C | 0.07 °C | 0.25 °C | 0.45 °C | 0.16 °C | 0.7 °C | 0.65 °C | 1.78 °C | 1.81 °C | 0.65 °C
4 | C[C@H](NC(=O)/C(C#N)=C/c1cccc(Br)n1)c1ccccc1 | 2.09 °C | 0.03 °C | -0.53 °C | -4.67 °C | -1.18 °C | -1.46 °C | 0.51 °C | 0.47 °C | -1.36 °C | -2.09 °C | -0.81 °C | -0.57 °C | 0.05 °C | -2.64 °C | -2.84 °C | 0.09 °C | -1.35 °C | -1.1 °C | 0.59 °C | -0.11 °C
5 | Oc1ccc(Nc2nc(-c3ccc(Cl)cc3)cs2)cc1 | -1.22 °C | 2.57 °C | -0.25 °C | 3.13 °C | 0.86 °C | 1.06 °C | 0.81 °C | -0.94 °C | 0.14 °C | -0.04 °C | 0.87 °C | -1.06 °C | 1.13 °C | 1.19 °C | 1.07 °C | 1.19 °C | 1.34 °C | 2.45 °C | -1.18 °C | 0.69 °C
6 | Oc1c(F)cc(-c2cnccc2-c2ccc(N3CCOCC3)cc2)cc1F | 1.14 °C | 1.01 °C | 0.34 °C | 0.58 °C | 0.1 °C | 0.21 °C | 0.35 °C | 0.7 °C | 0.35 °C | 0.29 °C | 0.77 °C | 0.07 °C | 0.28 °C | -0.05 °C | 0.11 °C | 0.25 °C | 0.2 °C | 1.09 °C | 0.6 °C | 0.44 °C
7 | CO[C@H]1C[C@@H]2CC[C@@H](C)[C@@](O)(O2)C(=O)C(=O)N2CCCC[C@H]2C(=O)O[C@H]([C@H](C)C[C@@H]2CC[C@H](n3cnnn3)[C@H](OC)C2)CC(=O)[C@H](C)/C=C(\C)[C@@H](O)[C@@H](OC)C(=O)[C@H](C)C[C@H](C)/C=C/C=C/C=C/1C [Zotarolimus(ABT-578)] | 2.14 °C | 2.43 °C | 1.29 °C | 0.68 °C | 0.45 °C | 0.71 °C | 1.19 °C | 0.56 °C | 0.48 °C | 1.06 °C | 1.04 °C | 0.46 °C | 0.79 °C | 0.05 °C | 0.77 °C | 0.89 °C | 0.33 °C | 0.66 °C | 2.27 °C | 0.4 °C
8 | CN1CCN(Cc2ccc(-c3cnc4[nH]cc(-c5ccc6[nH]ccc6c5)c4c3)cc2)CC1 | 2.72 °C | 5.96 °C | 2.47 °C | 7.33 °C | 7.26 °C | 10.2 °C | 1.34 °C | 5.47 °C | 10.8 °C | 0.97 °C | 17.2 °C | 1.09 °C | 0.85 °C | 4.74 °C | 10.8 °C | 3.95 °C | 7.6 °C | 14.9 °C | 6.36 °C | 3.3 °C
9 | CCN(CC)CCCCNc1ncc2cc(-c3cc(OC)cc(OC)c3)c(NC(=O)NC(C)(C)C)nc2n1 | 0.87 °C | 0.35 °C | 0.92 °C | 0.87 °C | 0.05 °C | 0.05 °C | 0.72 °C | 0.6 °C | -0.08 °C | 0.18 °C | 1.08 °C | 0.28 °C | 0.67 °C | 0.06 °C | 0.5 °C | 0.93 °C | 0.47 °C | 0.79 °C | 0.83 °C | 0.46 °C
10 | COc1cc2c(Oc3ccc4[nH]c(C)cc4c3F)ncnc2cc1OCCCN1CCCC1 [Cediranib (AZD2171)] | 0.31 °C | 1.14 °C | 0.79 °C | 0.02 °C | 0.06 °C | 0.42 °C | 0.2 °C | 0.41 °C | 0.33 °C | 0.26 °C | 1.17 °C | -0.01 °C | 0.25 °C | 1.5 °C | 0.44 °C | -0.12 °C | 2.04 °C | 5.53 °C | 0.23 °C | 0.71 °C
11 | O=C(Nc1cccnc1)c1cc(-c2ccnc(F)c2)ccc1OCc1ccccc1 | 0.33 °C | 0.69 °C | 0.86 °C | -0.26 °C | 0.85 °C | 0.12 °C | 0.46 °C | 2.26 °C | 0.34 °C | 0.6 °C | 1.01 °C | 0.22 °C | 0.77 °C | 4.48 °C | 0.39 °C | 0.36 °C | 0.76 °C | 0.97 °C | 1.76 °C | 0.25 °C
12 | Cc1ccc(C(=O)Nc2cccc(C(F)(F)F)c2)cc1Nc1nc(-c2cccnc2)nc2c1cnn2C | 2.35 °C | 2.86 °C | 1.11 °C | 0.24 °C | 0.79 °C | 0.92 °C | 1.8 °C | 1.77 °C | 0.87 °C | 2.02 °C | 0.71 °C | 1.84 °C | 0.36 °C | 1.07 °C | 0.25 °C | 0.79 °C | 0.32 °C | 0.29 °C | 0.47 °C | 0.58 °C
